From PubChem BioAssay AID720706 (Broad Institute, 2013)
Values joined by “and” are separate entries in the source; they are usually repeats but may differ in a detail not shown here. Equal entries are not always repeated. Screen size: about 350,000 compounds; about 5,500 (1.6%) were called active.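 How the source made its calls: active means significant combined selectivity score with lowered wild-type GFP, culture density cut under 30%, mutant RFP and density less affected; inactive means any of these conditions unmet.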 The entries come from a sample that favours actives as a whole.

test: GFP drop in mixed WT/humanized-ribosome E. coli culture – GFP/RFP fluorescence, OD600, single point, bacterial rRNA inhibitor project, primary screen (AID 720706); conditions: E. coli WT GFP vs humanized-ribosome RFP mutants, 24 h; GFP signal change (wild-type ribosome): stronger effect = lower value, DMSO median 0, no signal -100; OD600 change: measured here: OD600 growth, DMSO median 0, no signal -100; RFP signal change: measured here: RFP humanized mutant strains, DMSO median 0, no signal -100, concentration not given here

Structure (SMILES) | GFP signal change (wild-type ribosome) | OD600 change | RFP signal change
CCNC(=S)N1CCN(CCN=CC2=C(O)CC(C)(C)CC2=O)CC1 | 9.96% (inactive) | 0.25% | -7.06%
CCCOc1ccc(NC(=O)CC2C(=O)N(C)C(=S)N2Cc2ccc3c(c2)OCO3)cc1 (configuration not stated) | -21.2% (active) | -17.1% | 1.22%
C[C@H]1CN([C@@H](C)CO)C(=O)CCCn2nncc2CO[C@@H]1CN(C)C(=O)Nc1ccc(N2CCN(C)CC2)cc1 | 22.4% (inactive) and -1.77% (inactive) | 13.6% and 7.97% | 3.72% and -0.742%
CC(C)c1ccc(NC(=S)NC2CC3C=CC2C3)cc1 (configuration not stated) | -37.3% (inactive) | -66.8% | 0.867%
CCN(CC)C(=O)C(=O)Nc1cccc(Br)c1 | 2.19% (inactive) | 1.55% | -1.36%
O=C(Nc1ccccc1F)N[C@@H]1C=C[C@H](CC(=O)N2CCCCC2)O[C@@H]1CO | 3.61% (inactive) | 6.08% | -0.341%
O=C(Nc1ccccc1N1CCN(C(=O)c2ccccc2)CC1)c1ccco1 | -8.24% (inactive) | -9.77% | -0.948%
C[C@H](CO)N1C[C@H](C)[C@H](CN(C)C)Oc2ccc(NC(=O)c3ccncc3)cc2CC1=O | 2.76% (inactive) | 14.2% | 0.42%
C[C@@H]1CCCCO[C@H](CN(C)C(=O)Nc2ccccc2)[C@H](C)CN([C@@H](C)CO)C(=O)c2cc(N(C)C)ccc2O1 | -1.6% (inactive) | 2.72% | -1.91%
C[C@@H]1CN([C@H](C)CO)C(=O)c2cc(NS(=O)(=O)c3ccccc3)ccc2O[C@H]1CN(C)S(=O)(=O)c1ccc(Cl)cc1 | -8.38% (inactive) | -11.5% | 2.44%
CC(=O)Nc1ccc(NC(=O)CSc2nnnn2-c2ccccc2F)cc1 | 4.89% (inactive) | 2.23% | -0.743%
COC(=O)C1=CN(Cc2ccc(OC)c(OC)c2)C=C(C(=O)OC)C1c1cccs1 | -4.13% (inactive) | -22.2% | 6.91%
CC(C)NC(=O)N(C)C[C@H]1OCCCC[C@H](C)Oc2ccc(NC(=O)CCCN(C)C)cc2C(=O)N([C@@H](C)CO)C[C@H]1C | 3.73% (inactive) | 6.52% | -0.182%
Cc1ccc(C(=O)N/C(=C\c2ccc(F)cc2)C(=O)NCCN2CCOCC2)cc1 | 8.39% (inactive) | 9.73% | -0.48%
COC(=O)c1c(C)cc(O)c(C)c1O | -0.355% (inactive) | 5.33% | 0.38%
CN(Cc1ccccc1)C(=O)CSc1nc2ccccc2[nH]1 | -2.78% (inactive) | 2.36% | -0.812%
CCCNC(=O)C[C@@H]1C[C@H]2c3cc(NC(=O)Nc4ccccc4F)ccc3O[C@H]2[C@H](CO)O1 | -3.87% (inactive) | -12.4% | 1.51%
CSc1ccc(CNCCN2CCOCC2)cc1 | 6.43% (inactive) | 16.1% | -0.625%
O=C(C1CCC1)N1CC(=O)N2[C@@H](CO)[C@@H](c3ccc(C#Cc4cccc(F)c4)cc3)[C@@H]2C1 | -59.7% (inactive) | -79.3% | -12.2%
O=C(NCCc1csc(-c2ccccc2)n1)c1ccccc1F | -24.5% (active) | -9.12% | 10.4%
CCn1c2ccccc2c2cc(NC(=O)COC(=O)c3cc(S(=O)(=O)N4CCCCC4)ccc3Cl)ccc21 | 10.5% (inactive) | 8.82% | 4.22%
O=S1(=O)CC(N2CCN(Cc3ccccc3F)CC2)CN1Cc1cn(Cc2ccccc2)nn1 (configuration not stated) | 15% (inactive) | 11.5% | 0.47%

Structure (SMILES) | GFP signal change (wild-type ribosome) | OD600 change | RFP signal change
O=C1C(Sc2cccc(F)c2)=C[C@@]2(O)CC[C@@H](O)[C@]1(Sc1cccc(F)c1)[C@H]2O | -37% (active) | -28.5% | -4.19%
COc1ccc(C(=O)NC(=S)NC2CCCCC2)cc1 | -49.8% (inactive) | -73.1% | -12.9%
C[C@H](CO)N1C[C@H](C)[C@H](CN(C)CC2CCCCC2)Oc2ccc(NC(=O)CCCCCC(=O)Nc3ccccc3N)cc2C1=O | 3.67% (inactive) | 1.29% | 2.33%
O=C(OCC(=O)c1cccs1)c1ccc([N+](=O)[O-])o1 | 9.6% (inactive) | 5.51% | 1.76%
CCN(CC)CCOCCOc1ccc(Cl)c2ccccc12 | -15.6% (inactive) | -34.8% | 10.8%
CO[C@@H]1CN(C)C(=O)c2ccc(NC(C)=O)cc2OC[C@@H](C)N(CC2CC2)C[C@H]1C | 2.26% (inactive) | -1.92% | 1.24%
NNc1nc2c(Cl)cccc2s1 | -27.1% (active) | -15.6% | -0.505%
O=C(Nc1cccc(Cl)c1)N1C[C@@H]2[C@H](c3ccccc31)[C@H](CO)N2C(=O)C1CC1 | -55.8% (inactive) | -75.7% | -10.1%
O=C(O)c1ccc(N/N=C/c2cn(-c3ccccc3)nc2-c2cccs2)cc1 | -27.8% (active) | -18.5% | -5.29%
C[C@H](CO)N1C[C@H](C)[C@@H](CN(C)C(=O)c2ccncc2)Oc2cc(/C=C/c3ccccc3)ccc2S1(=O)=O | -0.655% (inactive) | -10% | 0.748%
COc1ccc2c3c(n(C)c2c1)[C@@H](CO)N(C(=O)c1cnccn1)CC31CCN(C(C)=O)CC1 | 4.42% (inactive) | 18.1% | -2.67%
CCN(CC)C(=O)c1nc[nH]c1C(=O)N(C)Cc1ccccc1 | 31.5% (inactive) | 17.4% | 2.93%
CCc1ccc2nc(N(CCCN(C)C)C(=O)c3ccc4c(c3)OCCO4)sc2c1 | -22.5% (active) | -7.47% | 6.9%
CC(C)NC(=O)N(C)C[C@H]1Oc2ccc(NS(C)(=O)=O)cc2C(=O)N(C)C[C@@H]1C | 2.01% (inactive) | 2.51% | -2.3%
CC[C@]1(C(=O)OC)[C@H]2C(=O)N(Cc3ccccc3)C(=O)[C@H]2[C@H]2CN=C(SCc3ccc(C#N)cc3)N21 | -22.2% (active) | -6.29% | 8.89%
CC(=O)/C(=N\Nc1ccc(Cl)cc1Cl)Sc1cccc2cccnc12 | -8.55% (inactive) | -0.275% | -1.79%
Cc1ccc(-c2ccc([C@H]3[C@H](CO)N4C(=O)CN(S(=O)(=O)c5cccc(F)c5)C[C@@H]34)cc2)cc1 | -2.35% (inactive) | -0.94% | 0.984%
Cc1nn(C)cc1C(=O)Nc1ccccc1Br | 1.8% (inactive) | 6.79% | -7.21%
COc1ccc(S(=O)(=O)Nc2ccc3c(c2)CC(=O)N([C@@H](C)CO)C[C@H](C)[C@@H](CN(C)Cc2ccc(C(=O)O)cc2)O3)cc1 | -0.025% (inactive) | -7.85% | -0.315%
COC(=O)c1cccc(NC(=O)c2cccc(N3C(=O)CCC3=O)c2)c1 | 0.987% (inactive) | 9.02% | 0.607%
Cc1nn(C)c(C)c1S(=O)(=O)N1CCC(CO)(Cc2ccc(Cl)cc2)CC1 | -22% (active) | -16.9% | 0.06%
CCN(CC)C(=O)Oc1ccc(Br)cc1C(=O)Nc1ccc(F)c(Cl)c1 | -28% (active) | -13.7% | -1.17%

Structure (SMILES) | GFP signal change (wild-type ribosome) | OD600 change | RFP signal change
Cc1c(-c2ccccc2)n[nH]c1C(=O)N=Nc1c(O)[nH]c2ccccc12 | -5.9% (inactive) | -4.62% | 2.09%
C=C(C)CSc1nc(N)c2c3c(sc2n1)CCC3 | -39.8% (active) | -31.8% | -10.7%
CC12CCC(=O)C=C1CCC1C2C(O)CC2(C)C1CCC2(O)C(O)CO (configuration not stated) | 8.19% (inactive) | 4.56% | 4.01%
CS(=O)(=O)N1CCc2cc(C(=O)Nc3ccccc3)ccc21 | 5.39% (inactive) | 2.75% | 3.33%
CC(CC(=O)N1CCN(S(=O)(=O)c2ccccc2)CC1)n1cncn1 (configuration not stated) | 5.03% (inactive) | 0.845% | -1.68%
S=C(NNC(=S)NC1CC2C=CC1C2)NC1CC2C=CC1C2 (configuration not stated) | -47.5% (active) | -15.1% | -13.4%
CC(=O)N(C)C[C@@H]1Oc2ccc(NC(=O)NC(C)C)cc2C(=O)N(C)C[C@H]1C | 1.73% (inactive) | -0.17% | -0.644%
CC(=O)C12CC(C)=C(C)CC1CC1C3CCC4=CC(=O)CCC4(C)C3CCC12C (configuration not stated) | -17.6% (active) | 7.85% | 5.44%
Cc1cccc(C)c1NC(=O)CNC(=O)Cc1ccc(Br)cc1 | 8.56% (inactive) | 16.5% | -1.39%
CCN(CC)S(=O)(=O)c1cc(C(=O)Nc2cc(S(=O)(=O)N3CCOCC3)ccc2N2CCCC2)ccc1F | -10.4% (inactive) | -14.8% | 1.19%
COc1ccc(-c2cc3nc(NCCOc4ccccc4)ccn3n2)cc1 | -7.79% (inactive) | -16.3% | 16.5%
O=C(NC1CCCC1)[C@H]1[C@H](CO)[C@H]2Cn3c(cccc3=O)[C@H]2N1C(=O)NC1CCCC1 | 6.01% (inactive) | 13.7% | -2.22%
COC(=O)C[C@H]1C[C@H]2c3cc(NC(=O)NC4CCCCC4)ccc3O[C@H]2[C@H](CO)O1 | 3.18% (inactive) | 0.77% | 1.45%
CC(=O)C(CC(=O)N1CCCC1)C(=O)Nc1ccc(Cl)cc1 (configuration not stated) | 1.69% (inactive) | 9.42% | 0.378%
COc1ccc(/C=N/N(C)C2=NS(=O)(=O)c3ccccc32)cc1OC | 14.8% (inactive) | 9.54% | -0.4%
Cc1ccc(NS(=O)(=O)c2ccc(-c3coc(C)n3)cc2)c(C)c1 | -8.02% (inactive) | 1.15% | 7.38%
O=C(Nc1ccccc1)N1C[C@H]2[C@@H](c3ccccc31)[C@H](CO)N2Cc1ccc(F)cc1 | -4.61% (inactive) | -3.58% | 0.773%
COC(=O)C[C@@H]1CC[C@H]2[C@@H](COC[C@H](O)CN2C(=O)Nc2ccccc2OC)O1 | -0.973% (inactive) | 5.6% | 2.71%
O=C(C[C@H]1C=C[C@H](NC(=O)C2CCC2)[C@H](CO)O1)NCCCN1CCOCC1 | 1.78% (inactive) | 4.36% | -0.385%
COc1ccccc1N1CCN(/N=C/c2ccc(O)cc2O)CC1 | 2.04% (inactive) | 0.96% | -2.29%
